Assay results reported in PubChem BioAssay (Tox21).
Records with an inconclusive call do not appear. Activity calls are given as the source filed them. Unless noted, calls come from the whole dose curve; as a rule, active = well fitted curve in the direction sought with a large enough effect in the repeat runs; inconclusive = weak or mixed curves; inactive = no such curve, though single readings can be large; an effect the other way counts as inactive or inconclusive.

Experiments:
[1] = qHTS assay to identify small molecule antagonists of the estrogen related receptor (ERR) signaling pathway - cell viability counter screen (AID 1224818); note: series mostly up to about 46 µM
Procedure, shortened: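 Fluorescence from CellTiter-Fluor, read 30 min after reagent addition at 37 C, measured viability of ERR cells exposed to compounds for 17.5 h. Cells had settled 6 h before dosing.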

[2] = qHTS assay to identify small molecule antagonists of the estrogen related receptor (ERR) signaling pathway (AID 1224819;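 note: luminescence from an ERR-driven luciferase reporter measured with One-Glo reagent; series mostly up to about 46 µM; nearly all actives have a fitted effect of over 50% in size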)
Procedure, shortened: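 Luminescence readout (One-Glo, 30 min, RT) of ERR cell line after 18 h compound exposure at 37 C; cells seeded 2,000/well, pre-incubated 6 h, compounds pinned from DMSO stocks.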

[3] = qHTS assay to identify small molecule agonists of the estrogen related receptor (ERR) signaling pathway (AID 1224820); note: potency is the fitted concentration of half-maximal effect
Procedure, shortened: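 Following a 6 h settling period, 2,000 ERR cells per well receive DMSO-dissolved compounds by pin tool and incubate 18 h at 37 C; agonist activity is scored from One-Glo luminescence read 30 min post-addition.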

[4] = test system: estrogen-related receptor alpha (ERRalpha) with PGC-1alpha coactivator, human; assay: qHTS assay to identify small molecule antagonists of the estrogen related receptor signaling pathway with the pleiotropic PPARgamma coactivator (PGC) (AID 1224821; calls by dose curve; note: nearly all actives have a fitted effect of over 50% in size; note: potency is the fitted concentration of half-maximal effect)
Procedure, shortened: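 Screening used NTP's PGC/ERR cells, dosed via pin tool with compound in DMSO alongside positive and negative controls. After 18 h at 37 C, One-Glo reagent sat 30 min at room temperature before luminescence detection.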

[5] = qHTS assay to identify small molecule antagonists of the estrogen related receptor signaling pathway with the pleiotropic PPARgamma coactivator (PGC) cell viability counter screen (AID 1224822; note: potency is the fitted concentration of half-maximal effect)
Procedure, shortened: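 Fluorescence read-out of CellTiter-Fluor after 30 min at 37 C; PGC/ERR cells, 2,000 per well, had been exposed to DMSO-dissolved compounds for 17.5 h following a 6 h pre-incubation.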

Measured: Potency

Clc1ccc(N2CC3CCC(C2)N3)nn1
inactive: all assays above

CC(C)(C)OC(=O)NC1[C@H]2CNC[C@@H]12 (stereo not given in full)
active: [4] 15.5 µM | [5] 20.3 µM
inactive: all other assays above

C[C@H](N)Cc1cccc(C(F)(F)F)c1
inactive: all assays above

Oc1ccc2c3c1O[C@H]1c4[nH]c5c(c4C[C@@]4(O)[C@@H](C2)N(CC2CC2)CC[C@]314)C[C@@]1(O)[C@H]2Cc3ccc(O)c4c3[C@@]1(CCN2CC1CC1)[C@H]5O4
inactive: all assays above

CC(C)(C)c1o[nH]c(=O)c1CC(N)C(=O)O (stereo not given)
inactive: all assays above

C[N+]1(C)CCN(c2ccccc2)CC1
inactive: all assays above

C[N+]1(C)CCc2cc3c(cc2[C@H]1[C@@H]1OC(=O)c2c1ccc1c2OCO1)OCO3
inactive: all assays above

CC(=O)OCC1=C(C(=O)[O-])N2C(=O)[C@@H](NC(=O)CCC[C@@H](N)C(=O)[O-])[C@H]2SC1.[Zn+2]
inactive: all assays above

Oc1ccc2c3c1O[C@H]1c4[nH]c5ccccc5c4C[C@@]4(O)C(C2)N(CC2CC2)CCC314 (stereo not given in full)
inactive: all assays above

Clc1cc(I)cc(Cl)c1NC1=NCCN1
inactive: all assays above

C#CCOC(=O)C1=CCCN(C)C1
active: [3] 22 µM
inactive: all other assays above

CNCCc1ccc(O)c(O)c1
inactive: all assays above

CCCN(CCC)[C@@H]1CCc2ccc(O)cc2C1
inactive: all assays above

CCCN(CCC)C1Cc2cc(OC)c(OC)cc2C1
inactive: all assays above

C[N+]1(C)C2CCC1CC(OC(=O)c1c[nH]c3ccccc13)C2 (stereo not given)
inactive: all assays above

CC1OC1P(=O)(O)O (stereo not given)
inactive: all assays above

N=C(N)c1ccc(CS(=O)(=O)F)cc1
inactive: all assays above

NC(CCCCCP(=O)(O)O)C(=O)O (stereo not given)
inactive: all assays above

CN(C(=O)Cc1ccc(Cl)c(Cl)c1)C(CN1CCCC1)c1cccc(OCC(=O)O)c1 (stereo not given)
inactive: all assays above

O=C(O)Cc1cnc[nH]1
inactive: all assays above

C=CCN1CCC23c4c5ccc(O)c4O[C@H]2C(=O)CC[C@@]3(O)C1C5 (stereo not given in full)
inactive: all assays above

CCCN(CCC)CCc1ccc(O)c(O)c1
inactive: all assays above
